This is one part of a sample in which hits are shown more often than they occur.
Shiga toxin inh = A qHTS for Small Molecule Inhibitors of Shiga Toxin. Vero cells, Shiga toxin protein synthesis inhibition reporter. inhibition, % at 38.7 µM. actives 9.2% (n = 290,000); in the data active = inhibition mostly above about 28%, no sharp cut-off; inactive = mostly below about 43%
RE007 growth inh = qHTS Assay for Inhibitors of the HIV-1 protein Vpr. S. pombe RE007 Vpr strain, BacTiter-Glo ATP luminescence, 24 h. AID 651644, 2012. Potency, µM (series often up to 92.2 µM), actives largely listed as inhibitors. actives 0.21% (n = 360,000); active = well fitted falling curve with a large enough effect; inconclusive = small, poorly fitted or top-dose-only effect; inactive = no such curve, though single readings can be large or run the other way; note: nearly all actives have a fitted effect of over 50% in size
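Fission yeast strain RE007, carrying one chromosomally integrated HIV-1 vpr copy, was seeded at OD 0.01 in PMG+AL medium with 23 nL pinned compound. After 24 h at 30 °C and 99% humidity, viability was read by BacTiter-Glo luminescence.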
Cycloheximide cs = Cycloheximide Counterscreen for Small Molecule Inhibitors of Shiga Toxin. actives 12% (n = 300,000). cell reporter, cycloheximide protein synthesis inhibition counterscreen. max response, %; in the data active = max response mostly above about 13%, no sharp cut-off; inactive = mostly below about 14%; note: read at 38.3 µM for the half of the compounds with a filed dose
LmPK inh = qHTS Assay for Inhibitors of Leishmania Mexicana Pyruvate Kinase (LmPK) | Q27686 | purified LmPK, Kinase-Glo ATP luminescence, 1 h | Potency, µM (doses to about 57.5 µM), usual class: inhibitors | actives 0.37% (n = 290,000) | AID 1721, 2009
Target sequence (Q27686 whole entry, looked up): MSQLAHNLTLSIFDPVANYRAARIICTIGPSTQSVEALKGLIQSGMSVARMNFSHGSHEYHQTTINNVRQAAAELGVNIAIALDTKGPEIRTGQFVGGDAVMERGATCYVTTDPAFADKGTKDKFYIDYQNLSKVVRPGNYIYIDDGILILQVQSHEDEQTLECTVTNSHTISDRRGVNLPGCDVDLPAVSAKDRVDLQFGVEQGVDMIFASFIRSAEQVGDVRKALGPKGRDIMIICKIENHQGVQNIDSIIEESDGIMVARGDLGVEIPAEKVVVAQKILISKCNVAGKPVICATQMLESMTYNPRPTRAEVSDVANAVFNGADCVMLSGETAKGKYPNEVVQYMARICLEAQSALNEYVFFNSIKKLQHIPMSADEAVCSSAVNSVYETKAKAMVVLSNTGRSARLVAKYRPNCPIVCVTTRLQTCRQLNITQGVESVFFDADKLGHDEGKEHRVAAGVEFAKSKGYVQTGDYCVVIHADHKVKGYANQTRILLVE
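In 50 mM imidazole pH 7.2 with 7 mM MgCl2, LmPK (0.1 nM) turned over PEP (0.5 mM) and ADP (0.1 mM) for 1 h at room temperature. Luciferase read-out of ATP.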
TbPYK inhibitor = qHTS of Trypanosoma Brucei Inhibitors; pyruvate kinase (Trypanosoma brucei), Q57TT1; TbPYK enzyme, Kinase-Glo Plus ATP luminescence, 45 min; Potency, µM (titrated, usually from 76.8 µM), usual class: inhibitors; actives 0.12% (n = 410,000); AID 624173, 2012; note: nearly all actives have a fitted effect of over 50% in size
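Activity of T. brucei pyruvate kinase was followed by Kinase-Glo Plus luminescence after the enzyme reacted 45 min at room temperature with 130 uM ADP (final) and substrate. Test compounds were added before ADP at multiple concentrations.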
Giardia FBPA inh = qHTS Assay for Inhibitors of Fructose-1,6-bisphosphate Aldolase from Giardia Lamblia | A8B2U2 | purified Giardia FBPA | Potency, µM (series often up to 59.6 µM), actives largely listed as inhibitors | actives 0.71% (n = 290,000) | AID 2451, 2010; note: nearly all actives have a fitted effect of over 55% in size
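40 nM FBPA preincubated 10 min at RT with compound (up to 57.5 uM final), then substrate plus GAPDH/TPI/NAD/arsenate coupling and diaphorase/resazurin added. Fluorescence read after 20 min at RT, 525/598 nm.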
Each line names hits and unclear results; the compound was inactive in the other large screens. Unless noted, calls come from the whole dose curve; as a rule, active = well fitted curve in the direction sought with a large enough effect; inconclusive = small, poorly fitted or top-dose-only effect, or another doubt; inactive = no such curve, though single readings can be large; an effect the other way counts as inactive or inconclusive.

CC(=O)N1CCCC(C(=O)c2ccc(Oc3ccccc3)cc2)C1 (configuration not stated)	Shiga toxin inh 57, Cycloheximide cs 34
O=C(C#Cc1ccccc1)NCc1ccccc1F	Shiga toxin inh 67.2, Cycloheximide cs 20.9
Cn1c(-n2cccc2)c(-c2c(-c3ccccc3)[nH]c3c2c(=O)[nH]c(=O)n3C)c(=O)[nH]c1=O	none (no result: Shiga toxin inh, RE007 growth inh, Cycloheximide cs, LmPK inh, Giardia FBPA inh)
COc1ccc(NC(=O)COC(=O)Cc2c(F)cccc2Cl)cc1OC	Cycloheximide cs 21
O=C(Nc1ccccn1)c1ccc(Cl)s1	Shiga toxin inh 100, RE007 growth inh inconclusive, Cycloheximide cs 62
Cc1cccc(C(=O)OCc2cncs2)c1	Cycloheximide cs 33
CCOC(=O)c1sc(=NC(=O)c2ccc(OC)c(OC)c2)n(C)c1C	Shiga toxin inh 86
CCOc1ccccc1CNC(=O)c1cc2cc(S(=O)(=O)N3CCCCC3)ccc2n1C	none (no result: Shiga toxin inh, RE007 growth inh, Cycloheximide cs, LmPK inh, Giardia FBPA inh)
O=C(CCc1nnc(-c2ccc3c(c2)OCO3)o1)NCCc1ccccc1F	TbPYK inhibitor inconclusive
COc1ccc(C(=O)CNc2cccc(F)c2)cc1	Shiga toxin inh 87, Cycloheximide cs 50
Cc1ccc(N=N/C(=C\O)C(=O)c2ccncc2)cc1	RE007 growth inh 20µM
CN(Cc1nc(-c2ccc(Cl)cc2)no1)C(=O)c1ccc2c(c1)OCO2	none (no result: Shiga toxin inh, Cycloheximide cs, LmPK inh, Giardia FBPA inh)
O=C(/C=C\Nc1ccc(Br)cc1)c1cccnc1	Shiga toxin inh 76, Cycloheximide cs 57
COc1ccc(-c2nc(NC(=O)CSCCO)sc2C)cc1	Shiga toxin inh 70
Cn1c(/C=C/c2ccccc2)nc2ccccc2c1=O	Shiga toxin inh 57, Cycloheximide cs 28
CCOC(=O)c1sc(NC(=O)Cc2ccc(C)cc2)nc1C	none
CCn1cc(C(=O)Nc2ccc(C(C)C)cc2)c2cc(OC)c(OC)cc2c1=O	none (no result: Shiga toxin inh, RE007 growth inh, Cycloheximide cs, LmPK inh, Giardia FBPA inh)
CC(C)c1ccc(C(=O)CC2(O)C(=O)N(CCc3ccccc3)c3ccc(Cl)cc32)cc1 (configuration not stated)	none (no result: Shiga toxin inh, RE007 growth inh, Cycloheximide cs, LmPK inh, Giardia FBPA inh)
O=C(Nc1cc(Cl)cc(Cl)c1)c1coc(=O)c(Br)c1	Shiga toxin inh 39, Cycloheximide cs 24
CCOC(=O)C1CCN(C2CCN(C(=O)c3oc4c(F)cccc4c3C)CC2)CC1	none (no result: Giardia FBPA inh)
CCN(CC)S(=O)(=O)c1cc(-c2onc(C)c2C)ccc1OC	none (no result: Shiga toxin inh, RE007 growth inh, Cycloheximide cs, LmPK inh, Giardia FBPA inh)
CCCCCCNC(=O)Nc1ccccc1	Shiga toxin inh 61, Cycloheximide cs 44
Cc1cc(NC(=O)Nc2cc(Cl)sc2Cl)no1	none
CCOC(=O)c1cccc(NS(=O)(=O)c2ccc3[nH]c4c(c3c2)CCCC4)c1	none (no result: Shiga toxin inh, RE007 growth inh, Cycloheximide cs, LmPK inh, Giardia FBPA inh)
NC(=S)NNc1cccc2cccnc12	Shiga toxin inh 39, Cycloheximide cs 19, Giardia FBPA inh inconclusive
CSc1ncc(Cl)c(C(=O)NCc2cccnc2)n1	none
CCS(=O)(=O)Nc1ccc(-c2nc3cccnc3s2)cc1	Shiga toxin inh 73, Cycloheximide cs 41
COc1cc(SC)ccc1C(=O)Nc1ccc(C)cc1C	Shiga toxin inh 106.5, Cycloheximide cs 47.4
Cc1cc(Br)ccc1OCC(=O)N1CCCCCC1	Cycloheximide cs 25
COc1cc2cc(C(=O)NCCc3ccccc3)[nH]c2cc1OC	none
CCCCN(CCCC)CCNC(=O)Cn1nc(CC)n2c(cc3sccc32)c1=O	none (no result: Shiga toxin inh, RE007 growth inh, Cycloheximide cs, LmPK inh, Giardia FBPA inh)
c1ccc(-c2ccc(-c3nc(-c4ccncc4)no3)cc2)cc1	Cycloheximide cs 34.8
Cc1nnc(SCC(=O)Nc2cc(-c3cc(C)c(C)cc3C)nn2-c2ccccc2)s1	none
O=C(Nc1ccc(Cl)c(Cl)c1)c1ccncc1	Shiga toxin inh 101, RE007 growth inh inconclusive, Cycloheximide cs 31
Cc1ccn(-c2cc(O)c(-n3ccc(C)n3)cc2O)n1	Cycloheximide cs 14
O=C1c2ccccc2NC(c2cccc(O)c2)N1Cc1ccco1 (configuration not stated)	none
COc1ccc(Nc2ncnc3c2nc2n3CCCCC2)cc1	none (no result: Shiga toxin inh, RE007 growth inh, Cycloheximide cs, LmPK inh, Giardia FBPA inh)
CC(=O)c1ccccc1C(=O)N1CCCC(C(=O)c2ccc(C(F)(F)F)cc2)C1 (configuration not stated)	Shiga toxin inh 70, Cycloheximide cs 54
C/C(CC(=O)Nc1ccc2c(c1)OCO2)=N\NC(=O)c1ccccc1N	Shiga toxin inh 100.5, Cycloheximide cs 59.2
CCCCOc1cccc(/C=N/NC(=O)c2csc(C)c2C)c1	none
O=C(/C=C/c1ccc(S(=O)(=O)N2CCOCC2)cc1)NCc1ccccc1Cl	none
CC(C)CNC(=S)Nc1ccccc1F	none
Cc1ccc(-n2c(C)cc(/C=C3/C(=O)NC(=O)N(C)C3=O)c2C)cc1	none
Cc1cc(NC(=O)COc2ccccc2C)no1	Shiga toxin inh 110, Cycloheximide cs 46
Cc1cccc(NC(=O)Nc2nnc(N(C)Cc3ccccc3)s2)c1	none (no result: Shiga toxin inh, RE007 growth inh, Cycloheximide cs, LmPK inh, Giardia FBPA inh)
COc1cccc(NC(=O)Nc2nccc(C)n2)c1	Shiga toxin inh 72, Cycloheximide cs 38
CCn1nnc(NC(=O)c2ccc(Br)o2)n1	none
CN(C)/C=N/C(=S)Nc1ccc(F)cc1	Shiga toxin inh 38, Cycloheximide cs 25
CCOC(=O)N1CCC(=NNc2nc(C)cc(=O)[nH]2)CC1	Shiga toxin inh 42
CC(C)Oc1ccc(CNC(=O)c2ccc(CS(=O)c3cccc(Cl)c3)o2)cc1 (configuration not stated)	none (no result: Shiga toxin inh, RE007 growth inh, Cycloheximide cs, LmPK inh, Giardia FBPA inh)
NC(=O)/C=C\C(=O)Nc1cccc(C(F)(F)F)c1	RE007 growth inh 18µM
CC(=O)Oc1ccccc1-c1nc(C)nc(N(C)C(C)=O)n1	Shiga toxin inh 38, Cycloheximide cs 12
COc1ccc(C2=NN(C(=O)c3ccco3)C(c3ccco3)C2)cc1OC (configuration not stated)	Shiga toxin inh 41, Cycloheximide cs 14
O=C1C(=Cc2ccccc2[N+](=O)[O-])Cc2ccccc21	RE007 growth inh 2.5µM (no result: Shiga toxin inh, Cycloheximide cs, LmPK inh, Giardia FBPA inh)
CCN(CC)c1ccc(/C=C2/C(=O)N(c3ccc([N+](=O)[O-])cc3)N=C2N2CCOCC2)cc1	none (no result: RE007 growth inh, TbPYK inhibitor)
Cc1ccc(N(CC(=O)NC(C)C)C(=O)CCC(=O)Nc2nccs2)c(C)c1	Cycloheximide cs 28
CCn1c(/C=C/c2ccccc2)nc2ccccc21	Shiga toxin inh 62, RE007 growth inh inconclusive, Cycloheximide cs 33, LmPK inh 22µM
Cn1c(O)c(N=NC(=O)CNC(=O)c2ccco2)c2ccccc21	none
COc1ccc(OC)c2sc(NC(=O)c3ccc(Cl)s3)nc12	none
